Test results taken from PubChem BioAssay AID1159580 (chemical genetic matrix, 2015).
Several values for one entry are separate records, joined by “and”; a condition that tells them apart may be missing. Equal entries are not always repeated. Among all 5,500 compounds or so, about 2,000 (36%) were called active. Not shown: some 18% with an inconclusive outcome. No stated cut-off is given here; in the data, active means normalized growth mostly below about 0.91 (no sharp cut-off); inconclusive means no clear call, values can overlap the other calls; inactive means mostly above about 0.92. The list shows a part of the results.

Assay: chemical genetic growth profiling, strain panel (AID 1159580);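 further: tested at 20 µM; growth read once vehicle control cultures reached saturation at 30 °C; 1 = growth at the plate median or of vehicle wells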
Details: growth OD

Measured: normalized growth

CC(C)Cn1c(=O)n(C)c(=O)c2[nH]cnc21
inactive: S. cerevisiae deletion strains, locus YJR075W, strain HOC1, stronger effect = lower value 0.999 | S. cerevisiae deletion strains, locus YKL009W, strain mrt4, stronger effect = lower value 0.969 | S. cerevisiae deletion strains, locus YKL068W, stronger effect = lower value 0.991 | S. cerevisiae deletion strains, locus YKL085W, strain MDH1 (second series), stronger effect = lower value 0.983 | S. cerevisiae deletion strains, locus YKL085W, strain MDH1, stronger effect = lower value 0.983 | S. cerevisiae deletion strains, locus YKL160W, strain elf1, stronger effect = lower value 0.986 and 0.992 | S. cerevisiae deletion strains, locus YKL190W, strain CNB1, stronger effect = lower value 1.01 | S. cerevisiae deletion strains, locus YKR001C, strain vps1, stronger effect = lower value 0.967 | S. cerevisiae deletion strains, locus YKR026C, strain gcn3, stronger effect = lower value 0.985 and 1.01 | S. cerevisiae deletion strains, locus YKR091W, strain srl3, stronger effect = lower value 0.988 and 1 | S. cerevisiae deletion strains, locus YLL001W, strain dnm1, stronger effect = lower value 0.994 and 1.01 | S. cerevisiae deletion strains, locus YLL026W, stronger effect = lower value 0.999 and 1.01 | S. cerevisiae deletion strains, locus YLL041C, strain sdh2, stronger effect = lower value 0.997 and 1 | S. cerevisiae deletion strains, locus YLR027C, strain aat2, stronger effect = lower value 1 and 1.01 | S. cerevisiae deletion strains, locus YLR039C, strain RIC1, stronger effect = lower value 0.953 | S. cerevisiae deletion strains, locus YLR058C, strain SHM2, stronger effect = lower value 0.991 | S. cerevisiae deletion strains, locus YLR102C, strain apc9, stronger effect = lower value 0.99 | S. cerevisiae deletion strains, locus YLR113W, strain HOG1, stronger effect = lower value 1.01 and 0.985 | S. cerevisiae deletion strains, locus YLR221C, strain rsa3, stronger effect = lower value 1 and 1.04 | S. cerevisiae deletion strains, locus YLR258W, strain gsy2, stronger effect = lower value 0.988 and 1.02 | S. cerevisiae deletion strains, locus YLR262C, strain YPT6 (second series), stronger effect = lower value 1.01 and 0.998 | S. cerevisiae deletion strains, locus YLR262C, strain YPT6, stronger effect = lower value 0.966 | S. cerevisiae deletion strains, locus YLR268W, strain sec22, stronger effect = lower value 0.978 | S. cerevisiae deletion strains, locus YLR320W, strain mms22, stronger effect = lower value 1 and 1.04 | S. cerevisiae deletion strains, locus YLR330W, strain CHS5, stronger effect = lower value 0.991 | S. cerevisiae deletion strains, locus YLR342W, strain FKS1 (second series), stronger effect = lower value 0.953 | S. cerevisiae deletion strains, locus YLR342W, strain FKS1, stronger effect = lower value 1 and 1.01 | S. cerevisiae deletion strains, locus YLR357W, strain rsc2, stronger effect = lower value 1.03 and 1 | S. cerevisiae deletion strains, locus YLR370C, strain arc18, stronger effect = lower value 1 and 1.03 | S. cerevisiae deletion strains, locus YLR371W, strain rom2, stronger effect = lower value 0.982 | S. cerevisiae deletion strains, locus YLR384C, strain iki3, stronger effect = lower value 0.985 and 1.01 | S. cerevisiae deletion strains, locus YLR418C, strain cdc73, stronger effect = lower value 1.02 | S. cerevisiae deletion strains, locus YML016C, strain PPZ1, stronger effect = lower value 0.988 | S. cerevisiae deletion strains, locus YML032C, strain rad52, stronger effect = lower value 0.973 | S. cerevisiae deletion strains, locus YML120C, strain ndi1, stronger effect = lower value 1.01 and 0.981 | S. cerevisiae deletion strains, locus YML124C, strain tub3, stronger effect = lower value 0.981 | S. cerevisiae deletion strains, locus YMR058W, strain fet3, stronger effect = lower value 1.01 and 1.03 | S. cerevisiae deletion strains, locus YMR078C, strain ctf18, stronger effect = lower value 0.98 | S. cerevisiae deletion strains, locus YMR125W, strain sto1, stronger effect = lower value 0.998 and 0.978 | S. cerevisiae deletion strains, locus YMR129W, stronger effect = lower value 0.994 and 1 | S. cerevisiae deletion strains, locus YMR205C, strain PFK2, stronger effect = lower value 0.991 and 0.986 | S. cerevisiae deletion strains, locus YMR223W, strain ubp8, stronger effect = lower value 0.973 | S. cerevisiae deletion strains, locus YMR231W, strain pep5, stronger effect = lower value 1 and 1.01 | S. cerevisiae deletion strains, locus YMR263W, strain SAP30, stronger effect = lower value 1.01 | S. cerevisiae deletion strains, locus YMR307W, strain GAS1, stronger effect = lower value 0.924 | S. cerevisiae deletion strains, locus YNL067W, strain RPL9B, stronger effect = lower value 0.999 | S. cerevisiae deletion strains, locus YNL071W, strain lat1, stronger effect = lower value 1.02 and 1 | S. cerevisiae deletion strains, locus YNL128W, strain TEP1, stronger effect = lower value 1.01 | S. cerevisiae deletion strains, locus YNL153C, strain GIM3, stronger effect = lower value 1.02 | S. cerevisiae deletion strains, locus YNL175C, strain NOP13, stronger effect = lower value 0.999 | S. cerevisiae deletion strains, locus YNL183C, strain NPR1, stronger effect = lower value 0.928 and 0.909 | S. cerevisiae deletion strains, locus YNL197C, strain WHI3, stronger effect = lower value 0.986 | S. cerevisiae deletion strains, locus YNL209W, strain ssb2, stronger effect = lower value 1.02 and 0.995 | S. cerevisiae deletion strains, locus YNL224C, strain SQS1, stronger effect = lower value 0.998 | S. cerevisiae deletion strains, locus YNL233W, strain BNI4, stronger effect = lower value 0.998 | S. cerevisiae deletion strains, locus YNL248C, strain rpa49, stronger effect = lower value 0.996 and 1.06 | S. cerevisiae deletion strains, locus YNL250W, strain rad50, stronger effect = lower value 0.98 | S. cerevisiae deletion strains, locus YNL271C, strain bni1, stronger effect = lower value 0.999 | S. cerevisiae deletion strains, locus YNL298W, strain CLA4, stronger effect = lower value 0.983 | S. cerevisiae deletion strains, locus YNL307C, strain MCK1, stronger effect = lower value 0.976 | S. cerevisiae deletion strains, locus YNL322C, strain KRE1 (second series), stronger effect = lower value 0.996 and 0.988 | S. cerevisiae deletion strains, locus YNL322C, strain KRE1, stronger effect = lower value 0.993 and 0.979 | S. cerevisiae deletion strains, locus YNR049C, strain mso1, stronger effect = lower value 0.992 and 1.01 | S. cerevisiae deletion strains, locus YNR052C, strain pop2, stronger effect = lower value 0.989 | S. cerevisiae deletion strains, locus YOL006C, strain TOP1, stronger effect = lower value 0.998 | S. cerevisiae deletion strains, locus YOL012C, strain htz1 2.1 | S. cerevisiae deletion strains, locus YOL147C, strain pex11, stronger effect = lower value 0.985 | S. cerevisiae deletion strains, locus YOR001W, strain rrp6, stronger effect = lower value 1.01 and 1.05 | S. cerevisiae deletion strains, locus YOR061W, strain CKA2, stronger effect = lower value 0.993 | S. cerevisiae deletion strains, locus YOR069W, strain VPS5, stronger effect = lower value 0.987 | S. cerevisiae deletion strains, locus YOR070C, strain gyp1, stronger effect = lower value 1 and 1.01 | S. cerevisiae deletion strains, locus YOR080W, strain dia2, stronger effect = lower value 1.01 | S. cerevisiae deletion strains, locus YOR083W, strain WHI5 (second series), stronger effect = lower value 0.998 | S. cerevisiae deletion strains, locus YOR083W, strain WHI5, stronger effect = lower value 0.958 and 0.992 | S. cerevisiae deletion strains, locus YOR106W, strain vam3, stronger effect = lower value 1 and 0.973 | S. cerevisiae deletion strains, locus YOR136W, strain idh2, stronger effect = lower value 0.981 | S. cerevisiae deletion strains, locus YOR144C, strain elg1, stronger effect = lower value 0.987 | S. cerevisiae deletion strains, locus YOR184W, strain ser1, stronger effect = lower value 0.96 | S. cerevisiae deletion strains, locus YOR231W, strain MKK1, stronger effect = lower value 1.01 and 0.96 | S. cerevisiae deletion strains, locus YOR265W, strain rbl2, stronger effect = lower value 1 | S. cerevisiae deletion strains, locus YOR270C, strain vph1, stronger effect = lower value 0.997 and 1.08 | S. cerevisiae deletion strains, locus YOR290C, strain snf2, stronger effect = lower value 0.994 and 0.97 | S. cerevisiae deletion strains, locus YOR316C, strain cot1, stronger effect = lower value 0.993 | S. cerevisiae deletion strains, locus YPL051W, strain arl3, stronger effect = lower value 0.997 and 1.02 | S. cerevisiae deletion strains, locus YPL055C, strain LGE1, stronger effect = lower value 1.03 | S. cerevisiae deletion strains, locus YPL078C, strain atp4, stronger effect = lower value 1 and 0.993 | S. cerevisiae deletion strains, locus YPL106C, strain sse1, stronger effect = lower value 0.998 and 1.02 | S. cerevisiae deletion strains, locus YPL240C, strain hsp82, stronger effect = lower value 1 and 1.01 | S. cerevisiae deletion strains, locus YPL241C, strain CIN2, stronger effect = lower value 0.992 | S. cerevisiae deletion strains, locus YPL256C, strain CLN2, stronger effect = lower value 0.993 and 0.947 | S. cerevisiae deletion strains, locus YPR119W, strain clb2, stronger effect = lower value 0.993 | S. cerevisiae deletion strains, locus YPR141C, strain kar3, stronger effect = lower value 0.975 | S. cerevisiae deletion strains, locus YPR163C, strain tif3, stronger effect = lower value 0.998 | S. cerevisiae deletion strains, locus YPR167C, strain met16, stronger effect = lower value 0.988 | S. cerevisiae deletion strains, strain wtn01, stronger effect = lower value 0.988 | S. cerevisiae strains, strain wild type, stronger effect = lower value 0.995
